Measured values as given in the antibiotic and cytotoxicity screens of Wong et al. (2023).
Among all 39,000 compounds or so, about 1,500 (3.8%) were called active. Many of the other results were omitted from the sample, so actives are more common in it than they were.

What follows are molecules tested on HSkMC (human skeletal muscle cells) (assay: cytotoxicity call (relative viability < 0.9)). Details: 10 µM.
`COc1ccc2c3c([nH]c2c1)[C@@H](CO)N(CC1CCCC1)C[C@]13CCN(CC1)C(=O)c1ccc(cc1)F` was tested, and the cytotoxicity call was “active”.
With `C[C@@H]1CN([C@H](C)CO)C(=O)c2cccc(NC(=O)c3ccc(-c4nccs4)cc3)c2O[C@@H]1CN(C)Cc1ccc(C(F)(F)F)cc1` the cytotoxicity call was “inactive”.
`COc1ccc(NC(=O)N(C)C[C@@H]2Oc3c(NC(=O)c4cc(C)nn4C)cccc3C(=O)N([C@H](C)CO)C[C@H]2C)cc1` was tested, and the cytotoxicity call was “inactive”.
With `C[C@@H]1CCCCO[C@@H](CN(C)Cc2ccncc2)[C@@H](C)CN([C@H](C)CO)C(=O)c2cc(NC(=O)Nc3ccc(C(F)(F)F)cc3)ccc2O1` the cytotoxicity call was “inactive”.
In the case of `NC1CCN(C(=O)c2c[nH]c3ccccc23)CC1`, the cytotoxicity call is reported as “inactive”.
With `COc1ccc(CN(C)C[C@@H]2OCCCC[C@@H](C)Oc3ccc(NC(=O)Nc4c(C)noc4C)cc3C(=O)N([C@H](C)CO)C[C@@H]2C)cc1` the cytotoxicity call was “inactive”.
For `C[C@@H]1O[C@@H](O[C@H]2[C@H](OC(=O)[C@]34CCC(C)(C)C[C@H]3C3=CC[C@H]5[C@@]6(C)CC[C@H](O[C@@H]7O[C@H](CO)[C@@H](O)[C@H](O)[C@H]7O)C(C)(C)[C@@H]6CC[C@@]5(C)[C@]3(C)C[C@H]4O)OC[C@H](O)[C@@H]2O)[C@H](O)[C@H](O[C@@H]2OC[C@H](O)[C@H](O)[C@H]2O)[C@H]1O[C@@H]1OC[C@@H](O)[C@H](O[C@@H]2OC[C@H](O)[C@H](O)[C@H]2O)[C@H]1O`, the cytotoxicity call was “inactive”.
With `C[C@@H]1CCCCO[C@H](CN(C)Cc2ccc(Cl)c(Cl)c2)[C@@H](C)CN([C@@H](C)CO)C(=O)c2cc(NS(=O)(=O)c3ccc(F)cc3)ccc2O1` the cytotoxicity call was “active”.
`C[C@H]1CN([C@@H](C)CO)C(=O)c2cccc(NC(=O)Nc3ccc(F)cc3)c2O[C@H]1CN(C)C(=O)Nc1cccc2ccccc12` was tested, and the cytotoxicity call was “inactive”.
For `C[C@@H]1CN([C@@H](C)CO)C(=O)c2cc(NC(=O)Nc3ccc(C(F)(F)F)cc3)ccc2O[C@@H]1CN(C)Cc1ccc(Cl)c(Cl)c1`, the cytotoxicity call was “active”.
For `C[C@@H]1CCCCO[C@@H](CN(C)Cc2ccccc2)[C@@H](C)CN([C@@H](C)CO)C(=O)c2cc(NC(=O)Nc3ccc(C(F)(F)F)cc3)ccc2O1`, the cytotoxicity call was “active”.
`Cc1ccc(-c2cnc3c(c2)C(=O)N([C@@H](C)CO)C[C@H](C)[C@@H](CN(C)C(=O)Cc2ccncc2)O3)cc1` was tested, and the cytotoxicity call was “inactive”.
With `CC(C)NC(=O)Nc1ccc2c(c1)C(=O)N([C@@H](C)CO)C[C@@H](C)[C@H](CN(C)S(=O)(=O)c1cn(C)cn1)OCCCC[C@@H](C)O2` the cytotoxicity call was “inactive”.
For `Cc1noc(C)c1NC(=O)Nc1ccc2c(c1)CC(=O)N([C@H](C)CO)C[C@H](C)[C@H](CN(C)Cc1ccc(C(F)(F)F)cc1)O2`, the cytotoxicity call was “inactive”.
With `COc1ccc(NC(=O)Nc2ccc3c(c2)C(=O)N([C@@H](C)CO)C[C@@H](C)[C@@H](CN(C)Cc2ccc(C(F)(F)F)cc2)OCCCC[C@H](C)O3)cc1` the cytotoxicity call was “inactive”.
In the case of `C=CCC[C@H](Cc1ccc(F)cc1)C(=O)O[C@@H](CNC(=O)[C@@H](CC=C)CC(=O)N[C@H](CO)Cc1ccccc1)c1ccccc1`, the cytotoxicity call is reported as “active”.
For `C[C@H]1CN([C@@H](C)CO)C(=O)c2cc(NC(=O)Nc3ccc(C(F)(F)F)cc3)ccc2O[C@@H]1CN(C)C(=O)Nc1ccccc1`, the cytotoxicity call was “inactive”.
For `C[C@@H]1CN([C@@H](C)CO)C(=O)c2cc(NC(=O)Nc3ccc(F)cc3)ccc2O[C@@H]1CN(C)Cc1ccc(Cl)c(Cl)c1`, the cytotoxicity call was “active”.
For `CC(C)NC(=O)N(C)C[C@@H]1Oc2ccc(NC(=O)Cc3ccccc3)cc2C(=O)N([C@@H](C)CO)C[C@H]1C`, the cytotoxicity call was “inactive”.
`COc1c(C)cccc1C(=O)N1CC[C@H](c2nn(CCN)c3ncccc23)C1` was tested, and the cytotoxicity call was “inactive”.
In the case of `C/C=C(/C)C(=O)O[C@H]1[C@@H](OC(C)=O)[C@@]2(CO)[C@@H](O)C[C@@]3(C)C(=CC[C@H]4[C@@]5(C)CC[C@@H](O[C@H]6O[C@H](C(=O)O)[C@@H](O[C@H]7O[C@@H](CO)[C@@H](O)[C@@H](O)[C@@H]7O)[C@@H](O)[C@@H]6O[C@H]6O[C@@H](CO)[C@@H](O)[C@@H](O)[C@@H]6O)[C@@](C)(CO)[C@@H]5CC[C@]43C)[C@@H]2CC1(C)C`, the cytotoxicity call is reported as “active”.
For `C[C@@H]1CN([C@H](C)CO)C(=O)c2cc(NC(=O)Nc3ccc(C(F)(F)F)cc3)ccc2O[C@H]1CN(C)Cc1ccccc1`, the cytotoxicity call was “active”.
`C[C@@H]1CCCCO[C@H](CN(C)S(C)(=O)=O)[C@@H](C)CN([C@H](C)CO)C(=O)c2cc(NS(=O)(=O)c3ccc(F)cc3)ccc2O1` was tested, and the cytotoxicity call was “inactive”.
In the case of `C[C@@H]1CC[C@@]2(OC1)O[C@H]1C[C@H]3[C@H]4CC=C5C[C@@H](O[C@@H]6O[C@H](CO)[C@@H](O[C@@H]7O[C@@H](C)[C@H](O)[C@@H](O)[C@H]7O[C@@H]7O[C@@H](C)[C@H](O)[C@@H](O)[C@H]7O)[C@H](O)[C@H]6O)CC[C@]5(C)[C@@H]4CC[C@]3(C)[C@H]1[C@@H]2C`, the cytotoxicity call is reported as “active”.
`C[C@H](CO)N1C[C@H](C)[C@H](CN(C)CC2CCCCC2)Oc2ccc(NC(=O)Nc3ccc(F)cc3)cc2CC1=O` was tested, and the cytotoxicity call was “inactive”.
With `COc1cc(NC(=O)Cn2cnc3c2c(=O)n(C)c(=O)n3C)cc(OC)c1OC` the cytotoxicity call was “inactive”.
With `COc1ccc(S(=O)(=O)N(C)C[C@H]2Oc3ccc(N(C)C)cc3CC(=O)N([C@@H](C)CO)C[C@@H]2C)cc1` the cytotoxicity call was “inactive”.
`C[C@@H]1CCCCO[C@H](CN(C)Cc2ccc(C(F)(F)F)cc2)[C@H](C)CN([C@@H](C)CO)C(=O)c2cc(NS(=O)(=O)c3ccccc3)ccc2O1` was tested, and the cytotoxicity call was “inactive”.
For `C[C@H]1CN([C@@H](C)CO)C(=O)c2cccc(NC(=O)Nc3ccccc3)c2O[C@@H]1CN(C)Cc1ccc(Oc2ccccc2)cc1`, the cytotoxicity call was “active”.
`C[C@@H]1CN([C@@H](C)CO)C(=O)Cc2cc(NS(C)(=O)=O)ccc2O[C@H]1CN(C)Cc1ccc(C(F)(F)F)cc1` was tested, and the cytotoxicity call was “inactive”.
For `COc1ccc(NC(=O)Nc2ccc3c(c2)C(=O)N([C@@H](C)CO)C[C@@H](C)[C@@H](CN(C)Cc2ccc(C(F)(F)F)cc2)O3)cc1`, the cytotoxicity call was “inactive”.
In the case of `O=C(O)CNC(=O)c1[nH]nc2ccccc12`, the cytotoxicity call is reported as “inactive”.
In the case of `CCc1nc2ccc(C(=O)NC3CCN(Cc4ccccc4)CC3)cn2c1N(C)CCN1CCOCC1`, the cytotoxicity call is reported as “inactive”.
For `C[C@H](CO)N1C[C@H](C)[C@H](CN(C)Cc2ccc(C(F)(F)F)cc2)OCCCC[C@H](C)Oc2ccc(NS(C)(=O)=O)cc2C1=O`, the cytotoxicity call was “inactive”.
`COc1ccccc1CN(C)C[C@H]1OCc2ccccc2-c2c(n(C)c3ccccc23)C(=O)N([C@@H](C)CO)C[C@H]1C` was tested, and the cytotoxicity call was “inactive”.
In the case of `COCC#Cc1cnc2c(c1)C(=O)N([C@H](C)CO)C[C@H](C)[C@H](CN(C)C(=O)Nc1ccccc1OC)O2`, the cytotoxicity call is reported as “inactive”.
In the case of `O=C(N[C@H](c1ccc(F)cc1)c1ccc2ccccc2n1)C1CCN(Cc2cccc(C(F)(F)F)c2)CC1`, the cytotoxicity call is reported as “active”.
`Cc1cn(-c2cc(NC(=O)c3ccc(C)c(Nc4nccc(-c5cccnc5)n4)c3)cc(C(F)(F)F)c2)cn1` was tested, and the cytotoxicity call was “active”.
`Cc1noc(C)c1S(=O)(=O)N(C)C[C@H]1Oc2ccc(NS(=O)(=O)c3ccccc3)cc2C(=O)N([C@@H](C)CO)C[C@H]1C` was tested, and the cytotoxicity call was “inactive”.
`C[C@H](CO)N1C[C@H](C)[C@H](CN(C)Cc2ccc(Cl)c(Cl)c2)OCc2ccccc2-c2c(n(C)c3ccccc23)C1=O` was tested, and the cytotoxicity call was “inactive”.
In the case of `C[C@@H]1CN([C@@H](C)CO)C(=O)c2cccc(NC(=O)C3CCCCC3)c2O[C@H]1CN(C)Cc1ccc(C(F)(F)F)cc1`, the cytotoxicity call is reported as “inactive”.
In the case of `C=CCOC(=O)[C@@H]1[C@H]2C(=O)O[C@H](c3ccccc3)[C@H](c3ccccc3)N2[C@H](c2ccc(OCCOC(=O)[C@H]3C[C@H]4C(=O)N5CCC[C@H]5C(=O)N4[C@H]3c3ccc(O)cc3)cc2)[C@@]12C(=O)Nc1ccc(I)cc12`, the cytotoxicity call is reported as “inactive”.
For `COc1ccc(NC(=O)N(C)C[C@H]2OCCCC[C@@H](C)Oc3ccc(NS(=O)(=O)c4ccc(F)cc4)cc3C(=O)N([C@@H](C)CO)C[C@H]2C)cc1`, the cytotoxicity call was “inactive”.
In the case of `NCC[C@@H]1CC[C@@H](NC(=O)C2CCCCC2)[C@@H](CO)O1`, the cytotoxicity call is reported as “inactive”.
`Cn1nc(C2CC2)cc1N` was tested, and the cytotoxicity call was “inactive”.
For `COc1ccc(S(=O)(=O)Nc2ccc3c(c2)C(=O)N([C@H](C)CO)C[C@H](C)[C@H](CN(C)C(=O)Nc2ccccc2)OCCCC[C@H](C)O3)cc1`, the cytotoxicity call was “inactive”.
In the case of `C[C@@H]1CN([C@@H](C)CO)C(=O)Cc2cc(NC(=O)C3CCCCC3)ccc2O[C@H]1CN(C)C(=O)Nc1ccc(C(F)(F)F)cc1`, the cytotoxicity call is reported as “inactive”.
In the case of `COC(=O)c1c(CC[C@@H](CO)NC(=O)N[C@@H](Cc2ccccc2)Cn2cc(-c3ccccn3)nn2)oc(C(=O)N2CCOCC2)c1C(=O)OC`, the cytotoxicity call is reported as “inactive”.
`O=C(C[C@H]1C=C[C@H](NC(=O)Nc2ccc3c(c2)OCO3)[C@@H](CO)O1)NCCCN1CCOCC1` was tested, and the cytotoxicity call was “inactive”.
`C[C@@H]1CCCCO[C@H](CN(C)Cc2ccc(C(F)(F)F)cc2)[C@@H](C)CN([C@H](C)CO)C(=O)c2cc(NS(=O)(=O)c3ccc(Cl)cc3)ccc2O1` was tested, and the cytotoxicity call was “inactive”.
`COc1ccc(NC(=O)N(C)C[C@H]2Oc3ccc(NS(=O)(=O)c4c(C)noc4C)cc3C(=O)N([C@@H](C)CO)C[C@H]2C)cc1` was tested, and the cytotoxicity call was “inactive”.
`C[C@H]1O[C@@H]2[C@H](O[C@@H]1C)N(S(C)(=O)=O)CCN2S(C)(=O)=O` was tested, and the cytotoxicity call was “inactive”.
With `COc1ccc2c3c([nH]c2c1)[C@@H](CO)N(C[C@]13CN(Cc2cc(on2)-c2ccccc2)C1)C(=O)Nc1ccc(cc1)F` the cytotoxicity call was “inactive”.
In the case of `COc1ccc(S(=O)(=O)N(C)C[C@@H]2Oc3c(NS(=O)(=O)c4ccc(C)cc4)cccc3C(=O)N([C@@H](C)CO)C[C@H]2C)cc1`, the cytotoxicity call is reported as “inactive”.
In the case of `CCSc1cccc2cccnc12`, the cytotoxicity call is reported as “inactive”.
With `CC(C)Cc1ccc([C@@H](C)C(=O)Nc2ccc(Cl)cc2)cc1` the cytotoxicity call was “inactive”.
For `O=c1[nH]c2ccc(F)cc2[nH]1`, the cytotoxicity call was “inactive”.
For `O=C(NC1Cc2ccccc2C1)[C@H]1[C@H](CO)[C@H]2Cn3c(cccc3=O)[C@H]2N1C(=O)c1cnccn1`, the cytotoxicity call was “inactive”.
With `COc1ccc(C#Cc2cccc(-c3nc(C(=O)N[C@@H]4CCN(Cc5ccccc5)C4)cc4c3[C@H](CCO)N(S(=O)C(C)(C)C)C4)c2)cc1OC` (stereo not given in full) the cytotoxicity call was “inactive”.
For `O=C(O)Cn1c(=O)n(CC(=O)O)c2ccccc21`, the cytotoxicity call was “inactive”.
With `C[C@@H]1CN([C@H](C)CO)C(=O)c2cc(NC(=O)Nc3ccc(C(F)(F)F)cc3)ccc2O[C@@H](C)CCCCO[C@H]1CN(C)S(=O)(=O)c1cn(C)cn1` the cytotoxicity call was “inactive”.
In the case of `C[C@@H]1CN([C@@H](C)CO)C(=O)c2c(c3ccccc3n2C)-c2ccccc2CO[C@@H]1CN(C)C(=O)Nc1cccc(Cl)c1Cl`, the cytotoxicity call is reported as “inactive”.
In the case of `COCC#Cc1ccc2c(c1)O[C@@H](CN(C)S(=O)(=O)c1ccc(F)cc1)[C@@H](C)CN([C@@H](C)CO)S2(=O)=O`, the cytotoxicity call is reported as “active”.
In the case of `C[C@H](CO)N1C[C@H](C)[C@H](CN(C)S(=O)(=O)c2cn(C)cn2)Oc2ccc(NC(=O)CCCN(C)C)cc2C1=O`, the cytotoxicity call is reported as “inactive”.
In the case of `C[C@@H]1CN([C@@H](C)CO)C(=O)CCCn2nncc2CO[C@H]1CN(C)C(=O)Nc1cccc(Oc2ccccn2)c1`, the cytotoxicity call is reported as “inactive”.
